# Results taken from the supplement of paper PMC10037445.
# Whole data set: some 2,900 compounds, median “IRF Lucia reporter activity, fold change vs agonist alone” near 0.9, cut for the highest 2% near 2.8. Shown is part of a subset that was picked to be rich in the highest values.
# Experiments:
# RAW-Dual [1] = assay: IRF Lucia reporter activity, fold change vs agonist alone; higher = enhanced IRF activity; conditions: agonist: MPLA (TLR4) […]
# In short: (§1)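 Cytotoxic wells were those whose IncuCyte confluency was below 70% of agonist controls in both mask sets. The cells were RAW-Dual macrophages at 50,000 cells/well in DMEM on 384-well plates, dosed with 50 nL of library stock by pin tool, stimulated with a PRR agonist 1 h later, and kept at 37 °C, 5% CO2 for 20 hours. IRF and NF-κB reporter activity, as fold change over agonist-alone wells, came from supernatant read by QuantiLuc luminescence and QuantiBlue absorbance, respectively.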
# RAW-Dual [2] = assay: IRF Lucia reporter activity, fold change vs agonist alone; cytotoxicity flag (confluency mask): not cytotoxic; higher = enhanced IRF activity
# In short: as §1
# RAW-Dual [3] = assay: IRF Lucia reporter activity, fold change vs agonist alone; cytotoxicity flag (confluency mask): cytotoxic (confluency <70% of control); higher = enhanced IRF activity
# In short: as §1
# [4] = library stock concentration (final ~1000-fold dilution): 10 mM, cytotoxicity flag (confluency mask): not cytotoxic
# [5] = agonist: 3'3'-cGAMP (STING) 10 ug/mL
# [6] = library stock concentration (final ~1000-fold dilution): 10 mM, cytotoxicity flag (confluency mask): cytotoxic (confluency <70% of control)
compound,measurement,setting,value
CC1CC(C(=O)O)C2CCC3(C)C(=CCC4C5(C)CCC(O)C(C)(C)C5CCC43C)C2C1C (stereo not drawn),IRF Lucia reporter activity,RAW-Dual [1]; [4],1.06
CC1CC(C(=O)O)C2CCC3(C)C(=CCC4C5(C)CCC(O)C(C)(C)C5CCC43C)C2C1C (stereo not drawn) (library stock concentration (final ~1000-fold dilution): 10 mM),IRF Lucia reporter activity,RAW-Dual [2]; [5],0.973
same,IRF Lucia reporter activity,RAW-Dual [2]; agonist: LPS (TLR4) 0.1 ug/mL,1.12
Cc1[nH]c(C=C2C(=O)Nc3ccc(F)cc32)c(C)c1C(=O)NCCN1CCCC1 (library stock concentration (final ~1000-fold dilution): 2 mM),IRF Lucia reporter activity,RAW-Dual [2]; [5],0.0313
same,IRF Lucia reporter activity,RAW-Dual [2]; agonist: LPS (TLR4) 0.1 ug/mL,0.194
Cc1[nH]c(C=C2C(=O)Nc3ccc(F)cc32)c(C)c1C(=O)NCCN1CCCC1,IRF Lucia reporter activity,"RAW-Dual [1]; library stock concentration (final ~1000-fold dilution): 2 mM, cytotoxicity flag (confluency mask): not cytotoxic",0.869
CC(c1ncncc1F)C(O)(Cn1cncn1)c1ccc(F)cc1F (stereo not drawn) (library stock concentration (final ~1000-fold dilution): 10 mM),IRF Lucia reporter activity,RAW-Dual [2]; [5],1.11
same,IRF Lucia reporter activity,RAW-Dual [2]; agonist: LPS (TLR4) 0.1 ug/mL,0.893
CC(c1ncncc1F)C(O)(Cn1cncn1)c1ccc(F)cc1F (stereo not drawn),IRF Lucia reporter activity,RAW-Dual [1]; [4],0.639
CC1Cc2c([nH]c3ccccc23)C(c2c(F)cc(/C=C/C(=O)O)cc2F)N1CC(C)(C)F (stereo not drawn) (library stock concentration (final ~1000-fold dilution): 10 mM),IRF Lucia reporter activity,RAW-Dual [2]; [5],1.14
same,IRF Lucia reporter activity,RAW-Dual [2]; agonist: LPS (TLR4) 0.1 ug/mL,1.23
Cl.O=C(NC1CCNCC1)c1n[nH]cc1NC(=O)c1c(Cl)cccc1Cl (library stock concentration (final ~1000-fold dilution): 10 mM),IRF Lucia reporter activity,RAW-Dual [3]; [5],0.0898
same,IRF Lucia reporter activity,RAW-Dual [3]; agonist: LPS (TLR4) 0.1 ug/mL,0.581
CS(=O)(=O)O.CS(=O)(=O)O.Cc1ccc(C(=O)Nc2ccc(CN3CCN(C)CC3)c(C(F)(F)F)c2)cc1C#Cc1cnc2[nH]ncc2c1 (library stock concentration (final ~1000-fold dilution): 10 mM),IRF Lucia reporter activity,RAW-Dual [3]; [5],0.00912
same,IRF Lucia reporter activity,RAW-Dual [3]; agonist: LPS (TLR4) 0.1 ug/mL,0.0192
CS(=O)(=O)O.CS(=O)(=O)O.Cc1ccc(C(=O)Nc2ccc(CN3CCN(C)CC3)c(C(F)(F)F)c2)cc1C#Cc1cnc2[nH]ncc2c1,IRF Lucia reporter activity,RAW-Dual [1]; [6],0.0201
COc1ccc(-c2cc3c(C)nc(N)nc3n(C3CCC(OCCO)CC3)c2=O)cn1 (stereo not drawn) (library stock concentration (final ~1000-fold dilution): 10 mM),IRF Lucia reporter activity,RAW-Dual [3]; [5],0.282
same,IRF Lucia reporter activity,RAW-Dual [3]; agonist: LPS (TLR4) 0.1 ug/mL,0.508
COc1ccc(-c2cc3c(C)nc(N)nc3n(C3CCC(OCCO)CC3)c2=O)cn1 (stereo not drawn),IRF Lucia reporter activity,RAW-Dual [1]; [6],0.387
CCOC(=O)c1cnc2ccc(-c3cncc(NS(=O)(=O)c4ccccc4)c3)cn12 (library stock concentration (final ~1000-fold dilution): 10 mM),IRF Lucia reporter activity,RAW-Dual [3]; [5],0.284
same,IRF Lucia reporter activity,RAW-Dual [3]; agonist: LPS (TLR4) 0.1 ug/mL,4.78
CCOC(=O)c1cnc2ccc(-c3cncc(NS(=O)(=O)c4ccccc4)c3)cn12,IRF Lucia reporter activity,RAW-Dual [1]; [6],4.46
Nc1nc2cc(-c3ccc4ncc(C(=O)N5CCOCC5)n4c3)ccc2o1 (library stock concentration (final ~1000-fold dilution): 10 mM),IRF Lucia reporter activity,RAW-Dual [2]; [5],0.343
same,IRF Lucia reporter activity,RAW-Dual [2]; agonist: LPS (TLR4) 0.1 ug/mL,1.04
COCCNCCc1cccc(Nc2ncc3c(n2)-c2ccccc2C(c2ccccc2F)C3)c1 (stereo not drawn) (library stock concentration (final ~1000-fold dilution): 10 mM),IRF Lucia reporter activity,RAW-Dual [3]; [5],0.0166
same,IRF Lucia reporter activity,RAW-Dual [3]; agonist: LPS (TLR4) 0.1 ug/mL,0.159
CN1CCC(c2c(O)cc(O)c3c(=O)cc(-c4ccccc4Cl)oc23)C1CO.Cl (stereo not drawn) (library stock concentration (final ~1000-fold dilution): 10 mM),IRF Lucia reporter activity,RAW-Dual [3]; [5],0.00862
same,IRF Lucia reporter activity,RAW-Dual [3]; agonist: LPS (TLR4) 0.1 ug/mL,0.0242
CN(CC1COCCO1)S(=O)(=O)Nc1ccc2ccc3ncc(-c4cnn(C)c4)cc3c(=O)c2c1 (stereo not drawn),IRF Lucia reporter activity,RAW-Dual [1]; [4],0.63
CN(CC1COCCO1)S(=O)(=O)Nc1ccc2ccc3ncc(-c4cnn(C)c4)cc3c(=O)c2c1 (stereo not drawn) (library stock concentration (final ~1000-fold dilution): 10 mM),IRF Lucia reporter activity,RAW-Dual [2]; [5],0.306
same,IRF Lucia reporter activity,RAW-Dual [2]; agonist: LPS (TLR4) 0.1 ug/mL,0.736
COC(=O)C1=COC(OC2OC(CO)C(O)C(O)C2O)C2C1CC(O)C2C (stereo not drawn) (library stock concentration (final ~1000-fold dilution): 10 mM),IRF Lucia reporter activity,RAW-Dual [2]; [5],1.08
same,IRF Lucia reporter activity,RAW-Dual [2]; agonist: LPS (TLR4) 0.1 ug/mL,1.3
COC(=O)C1=COC(OC2OC(CO)C(O)C(O)C2O)C2C1CC(O)C2C (stereo not drawn),IRF Lucia reporter activity,RAW-Dual [1]; [4],1.12
CCCc1cc(C)[nH]c(=O)c1CNC(=O)c1cc(-c2ccc(N3CCN(C)CC3)nc2)nc2c1cnn2C(C)C (library stock concentration (final ~1000-fold dilution): 10 mM),IRF Lucia reporter activity,RAW-Dual [2]; [5],0.763
same,IRF Lucia reporter activity,RAW-Dual [2]; agonist: LPS (TLR4) 0.1 ug/mL,1.35
CCN(C)S(=O)(=O)Nc1ccc(F)c(C(=O)c2c[nH]c3ncc(-c4cnc(C5CC5)nc4)cc23)c1F (library stock concentration (final ~1000-fold dilution): 10 mM),IRF Lucia reporter activity,RAW-Dual [2]; [5],0.0563
same,IRF Lucia reporter activity,RAW-Dual [2]; agonist: LPS (TLR4) 0.1 ug/mL,0.409
Cc1ccc2c(=O)c3cccc(CC(=O)O)c3oc2c1C,IRF Lucia reporter activity,RAW-Dual [1]; [4],0.965
Cc1c(-c2ccccc2)oc2c(C(=O)OCCN3CCCCC3)cccc2c1=O.Cl,IRF Lucia reporter activity,"RAW-Dual [1]; library stock concentration (final ~1000-fold dilution): 10 mM water, cytotoxicity flag (confluency mask): not cytotoxic",1.29
Cc1ccc2c(=O)c3cccc(CC(=O)O)c3oc2c1C (library stock concentration (final ~1000-fold dilution): 10 mM),IRF Lucia reporter activity,RAW-Dual [2]; [5],1.08
same,IRF Lucia reporter activity,RAW-Dual [2]; agonist: LPS (TLR4) 0.1 ug/mL,6.08
Cc1c(-c2ccccc2)oc2c(C(=O)OCCN3CCCCC3)cccc2c1=O.Cl (library stock concentration (final ~1000-fold dilution): 10 mM water),IRF Lucia reporter activity,RAW-Dual [2]; [5],1.09
same,IRF Lucia reporter activity,RAW-Dual [2]; agonist: LPS (TLR4) 0.1 ug/mL,0.892
CCC(=O)N1CCC(Nc2ncnc3c2CN(c2cnc(OC)c(C(F)(F)F)c2)CC3)C1 (stereo not drawn) (library stock concentration (final ~1000-fold dilution): 10 mM),IRF Lucia reporter activity,RAW-Dual [2]; [5],0.908
same,IRF Lucia reporter activity,RAW-Dual [2]; agonist: LPS (TLR4) 0.1 ug/mL,0.847
CCC1(O)C(=O)OCc2c1cc1n(c2=O)Cc2cc3cc(O)ccc3nc2-1 (stereo not drawn),IRF Lucia reporter activity,RAW-Dual [1]; [6],2.58
same,IRF Lucia reporter activity,RAW-Dual [1]; [4],1.03
CCC1(O)C(=O)OCc2c1cc1n(c2=O)Cc2cc3cc(O)ccc3nc2-1 (stereo not drawn) (library stock concentration (final ~1000-fold dilution): 10 mM),IRF Lucia reporter activity,RAW-Dual [2]; [5],0.975
same,IRF Lucia reporter activity,RAW-Dual [2]; agonist: LPS (TLR4) 0.1 ug/mL,0.604
same,IRF Lucia reporter activity,RAW-Dual [3]; [5],2.36
same,IRF Lucia reporter activity,RAW-Dual [3]; agonist: LPS (TLR4) 0.1 ug/mL,1.76
CCc1c2c(nc3ccc(OC(=O)N4CCC(N5CCCCC5)CC4)cc13)-c1cc3c(c(=O)n1C2)COC(=O)C3(O)CC.Cl.O.O.O (stereo not drawn) (library stock concentration (final ~1000-fold dilution): 10 mM),IRF Lucia reporter activity,RAW-Dual [2]; [5],0.87
same,IRF Lucia reporter activity,RAW-Dual [2]; agonist: LPS (TLR4) 0.1 ug/mL,1.1
CCC1(O)C(=O)OCc2c1cc1n(c2=O)Cc2cc3c(CN(C)C)c(O)ccc3nc2-1 (stereo not drawn) (library stock concentration (final ~1000-fold dilution): 10 mM),IRF Lucia reporter activity,RAW-Dual [2]; [5],2.77
same,IRF Lucia reporter activity,RAW-Dual [2]; agonist: LPS (TLR4) 0.1 ug/mL,3.25
CCc1c2c(nc3ccc(OC(=O)N4CCC(N5CCCCC5)CC4)cc13)-c1cc3c(c(=O)n1C2)COC(=O)C3(O)CC.Cl.O.O.O (stereo not drawn),IRF Lucia reporter activity,RAW-Dual [1]; [4],1.15
CCc1c2c(nc3ccc(O)cc13)-c1cc3c(c(=O)n1C2)COC(=O)C3(O)CC (stereo not drawn) (library stock concentration (final ~1000-fold dilution): 10 mM),IRF Lucia reporter activity,RAW-Dual [2]; [5],1.24
same,IRF Lucia reporter activity,RAW-Dual [2]; agonist: LPS (TLR4) 0.1 ug/mL,1.29
CCC1(O)C(=O)OCc2c1cc1n(c2=O)Cc2cc3c(CN(C)C)c(O)ccc3nc2-1.Cl (stereo not drawn) (library stock concentration (final ~1000-fold dilution): 10 mM),IRF Lucia reporter activity,RAW-Dual [3]; [5],2.13
same,IRF Lucia reporter activity,RAW-Dual [3]; agonist: LPS (TLR4) 0.1 ug/mL,2.49
CCc1c2c(nc3ccc(O)cc13)-c1cc3c(c(=O)n1C2)COC(=O)C3(O)CC (stereo not drawn),IRF Lucia reporter activity,RAW-Dual [1]; [4],1.65
CCC1(O)C(=O)OCc2c1cc1n(c2=O)Cc2cc3c(CN(C)C)c(O)ccc3nc2-1.Cl (stereo not drawn),IRF Lucia reporter activity,RAW-Dual [1]; [6],3.1
